Laboratory results from PubChem BioAssay (NCI).
Values joined by “and” are separate entries in the source; they are usually repeats but may differ in a detail not shown here. Equal values may be shown once. The panel holds about 83,000 compounds, 20% with a hit somewhere; the sample as a whole holds those more often.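 A percent growth of 40 corresponds to 60% growth inhibition; 0 means no net growth; -100 means all cells died. Active threshold: below 10.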 Active and inactive are the calls of the source.

What follows are compounds tested on MDA-MB-468 breast (assay: NCI-60 one-dose screen, 48 h (100 = growth as untreated, 0 = no growth, -100 = all killed)). Conditions: 10 µM unless noted.

**Q.** How did the growth turn out when `CCSc1nc(-c2ccc(F)cc2)c(C#N)c(=O)[nH]1` was run?
**A.** The growth was 91.4% (inactive).

**Q.** With `CCCCCCCCn1ccc2cc(NC(=O)Cn3cc(CN4CCCC4)nn3)ccc21` as the compound, how does the growth read?
**A.** The growth was 16.1% (inactive).

**Q.** `Fc1cc(-c2ncc(-c3cc(F)c(F)c(F)c3)c(NC3CCCCCC3)n2)cc(F)c1F` was tested. Which growth did it give?
**A.** The growth was 99% (inactive).

**Q.** For `CCn1c2ccc(/C=N/NS(=O)(=O)CCN(C)C)cc2c2cc(/C=N/NS(=O)(=O)CCN(C)C)ccc21`, which growth is on record?
**A.** The growth was 92.9% (inactive).

**Q.** `c1c[nH]c(CNC2CCCCC2)c1` was tested. Which growth did it give?
**A.** Its growth is 141% (inactive).

**Q.** Which growth does the source give for `O=C(O)c1ccc(CNc2ccc(C(=O)CCl)cc2)cc1` here?
**A.** The growth was 63.8% (inactive).

**Q.** For `C=C(C)CCCC(C)CC#N` (stereo not given), which growth is on record?
**A.** The growth was 93.3% (inactive).

**Q.** For `O=S(=O)(NCC[C@@H]1C[C@H]1c1ccc2ccccc2c1)c1ccc(C(F)(F)F)cc1`, which growth is on record?
**A.** Its growth is 72.3% (inactive).

**Q.** With `COc1c(N2CC3CCCNC3C2)c(F)cc2c(=O)c(C(=O)N/N=C/c3c[nH]c4ccccc34)cn(C3CC3)c12` (stereo not given) as the compound, how does the growth read?
**A.** The growth was 100% (inactive).

**Q.** Which growth does the source give for `CCN(CC)CCOc1ccc(Nc2ncc3cc(-c4c(Cl)cccc4Cl)c(=O)n(CCOC)c3n2)cc1` here?
**A.** The growth was 3.97% (active).

**Q.** For `CN(C)CCOc1ccc(-c2nc3ccc(-c4nc5ccc(N6CCN(C)CC6)cc5[nH]4)cc3[nH]2)cc1`, which growth is on record?
**A.** Its growth is 40.2% (inactive).

**Q.** Which growth does the source give for `CC(=O)c1ccc(C)cc1` here?
**A.** The growth was 98.4% (inactive).

**Q.** Which growth does the source give for `CCOC(=O)c1cccnc1Nc1ccc(NC(=O)Nc2ccc(Cl)c(C(F)(F)F)c2)cc1` here?
**A.** The growth was 21.3% (inactive).

**Q.** With `NS(=O)(=O)c1ccc(Nc2nc3n[nH]c(Nc4ccccc4)c3c(=O)[nH]2)cc1` as the compound, how does the growth read?
**A.** Its growth is 108% (inactive).

**Q.** With `COc1cc(C(=O)NNC(=O)c2ccc(NC(=O)CCl)cc2)cc(OC)c1OC` as the compound, how does the growth read?
**A.** Its growth is 70.3% (inactive).

**Q.** Which growth does the source give for `CCOC(=O)[C@@H]1CCCN(S(=O)(=O)c2ccc(S(=O)(=O)N(CC)CC)c(F)c2)C1` here?
**A.** Its growth is 36% (inactive).

**Q.** Which growth does the source give for `C#Cc1cccc(Nc2nc3cc([N+](=O)[O-])ccc3nc2Nc2ccc(O)cc2)c1` here?
**A.** The growth was 27.1% (inactive).

**Q.** `COC(=O)C(Br)(C(=O)OC)C(Br)C(Br)C(Br)c1ccccc1` (stereo not given) was tested. Which growth did it give?
**A.** Its growth is 7.49% (active).

**Q.** With `CCOC(=O)C(CNc1ccccc1)C(=O)OCC` as the compound, how does the growth read?
**A.** The growth was 93.3% (inactive).

**Q.** How did the growth turn out when `COc1ccc(Nc2nc(SC)nc(-c3cccc([N+](=O)[O-])c3)c2C#N)cc1` was run?
**A.** The growth was 54.7% (inactive).

**Q.** `Cc1cc(O)c(C(C)C)cc1S(=O)(=O)O` (tested in a mixture with another compound) was tested. Which growth did it give?
**A.** The growth was 91.8% (inactive) and -40.1% (active) and 115% (inactive).

**Q.** How did the growth turn out when `Cc1ccc(-c2nc([P+](c3ccccc3)(c3ccccc3)c3ccccc3)c(N3C[C@H]4C[C@H](C3)c3cccc(=O)n3C4)o2)cc1` was run?
**A.** The growth was -9.01% (active).

**Q.** With `O=C(NCCOCCOCCOCCNC(=O)c1cc2c(o1)C(=O)c1ccccc1C2=O)NC12CC3CC(CC(C3)C1)C2` as the compound, how does the growth read?
**A.** Its growth is -33.8% (active).

**Q.** `COc1ccc(C2=NN(C(=O)c3cc(OC)c(OC)c(OC)c3)C(c3ccc(Cl)cc3)C2)cc1OC` (stereo not given) was tested. Which growth did it give?
**A.** Its growth is 9.76% (active).

**Q.** For `COc1cc2nc(Cl)nc(Nc3cccc(C4=Nc5c(N)nc(N)nc5NC(c5ccc(Br)cc5)C4)c3)c2cc1OC` (stereo not given), which growth is on record?
**A.** The growth was 90.3% (inactive).

**Q.** `COc1ccc(-c2cc(=O)n(-c3nc4ccccc4[nH]3)[nH]2)cc1OC` was tested. Which growth did it give?
**A.** The growth was 83% (inactive).

**Q.** How did the growth turn out when `CCNCc1ccncc1` was run?
**A.** Its growth is 96.9% (inactive).

**Q.** For `Cn1cnc([N+](=O)[O-])c1S(=O)(=O)Oc1ccccc1`, which growth is on record?
**A.** The growth was 77.4% (inactive).

**Q.** With `CCCCn1c(=O)[nH]c(N)c([C@@H]2c3c([nH]c(=O)n(CCCC)c3=O)Oc3ccc4ccccc4c32)c1=O` as the compound, how does the growth read?
**A.** The growth was 113% (inactive).

**Q.** With `N#Cc1nc(-c2ccccc2)oc1S(=O)(=O)N1CCOCC1` as the compound, how does the growth read?
**A.** The growth was 71.2% (inactive).

**Q.** How did the growth turn out when `NC(CS/C(Cl)=C/Cl)C(=O)O` (stereo not given) was run?
**A.** The growth was -38.5% (active).

**Q.** For `COC(c1ccccc1)(c1ccccc1)c1ccccc1`, which growth is on record?
**A.** Its growth is 113% (inactive).

**Q.** `CCN(CC)CCNC(=O)c1cn2ncnc(Oc3ccc(NC(=O)Nc4ccc(Cl)c(C(F)(F)F)c4)cc3)c2c1C` was tested. Which growth did it give?
**A.** The growth was -80.7% (active).

**Q.** How did the growth turn out when `O=C1/C(=C/c2cccc([N+](=O)[O-])c2)COc2ccc(O)c(O)c21` was run?
**A.** Its growth is -47.8% (active).

**Q.** With `Cc1oc2ncnc(Nc3ccccc3)c2c1C(=O)NCCO` as the compound, how does the growth read?
**A.** Its growth is 109% (inactive).

**Q.** For `CNC(=O)c1cc(Oc2ccc3c(c2)sc2nc(-c4ccc(Cl)cc4)cn23)ccn1`, which growth is on record?
**A.** Its growth is 77.3% (inactive).

**Q.** `COc1ccc(/C=C/C(=O)c2cc(OC)c(OC)c(OC)c2)cc1OCc1cn(Cc2ccc(F)cc2)nn1` was tested. Which growth did it give?
**A.** The growth was 25.2% (inactive).

**Q.** For `CCOC(=O)C1=C(N)Oc2c(sc3c(F)cccc23)C1c1ccc(O)cc1` (stereo not given), which growth is on record?
**A.** The growth was 15.3% (inactive).

**Q.** How did the growth turn out when `CO[C@@H](C(=O)N1Cc2[nH]nc(NC(=O)c3ccc(N4CCN(C)CC4)cc3)c2C1)c1ccccc1` was run?
**A.** The growth was 50.7% (inactive).

**Q.** For `COc1cc(C2CC(=O)Nc3n[nH]c(-c4ccccc4)c32)cc(OC)c1OC` (stereo not given), which growth is on record?
**A.** Its growth is 38.5% (inactive).
